Drawing on PubChem BioAssay (EPA / NIEHS), this text covers outcome and AC50 for 26 compounds.

Inconclusive results are not listed. The source made the active and inactive calls. How the source made its calls: active means hit-call score of the fitted dose curve at least 0.9, where 1 is the maximum; inconclusive means response in the unintended direction; inactive means score below 0.9.

As a reminder, the AC50 is the concentration at which the activity in the assay is half-maximal.

frog Thyroid hormone Receptor alpha (TRa), thra-a (gene 397942), sequence (P15204 whole entry, looked up, the tested form may be a part): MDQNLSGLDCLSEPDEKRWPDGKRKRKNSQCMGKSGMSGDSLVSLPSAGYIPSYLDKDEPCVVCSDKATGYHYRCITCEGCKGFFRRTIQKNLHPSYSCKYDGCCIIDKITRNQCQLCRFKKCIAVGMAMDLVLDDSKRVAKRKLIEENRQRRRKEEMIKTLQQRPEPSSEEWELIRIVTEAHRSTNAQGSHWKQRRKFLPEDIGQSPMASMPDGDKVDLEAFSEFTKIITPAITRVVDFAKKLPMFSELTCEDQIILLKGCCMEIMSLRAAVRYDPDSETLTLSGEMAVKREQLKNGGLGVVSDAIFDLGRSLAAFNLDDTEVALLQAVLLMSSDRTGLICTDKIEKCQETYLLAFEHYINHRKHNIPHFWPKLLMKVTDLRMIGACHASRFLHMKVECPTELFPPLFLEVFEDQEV
human Thyroid hormone Receptor alpha (TRa), THRA (gene 7067), sequence (P10827 whole entry, looked up): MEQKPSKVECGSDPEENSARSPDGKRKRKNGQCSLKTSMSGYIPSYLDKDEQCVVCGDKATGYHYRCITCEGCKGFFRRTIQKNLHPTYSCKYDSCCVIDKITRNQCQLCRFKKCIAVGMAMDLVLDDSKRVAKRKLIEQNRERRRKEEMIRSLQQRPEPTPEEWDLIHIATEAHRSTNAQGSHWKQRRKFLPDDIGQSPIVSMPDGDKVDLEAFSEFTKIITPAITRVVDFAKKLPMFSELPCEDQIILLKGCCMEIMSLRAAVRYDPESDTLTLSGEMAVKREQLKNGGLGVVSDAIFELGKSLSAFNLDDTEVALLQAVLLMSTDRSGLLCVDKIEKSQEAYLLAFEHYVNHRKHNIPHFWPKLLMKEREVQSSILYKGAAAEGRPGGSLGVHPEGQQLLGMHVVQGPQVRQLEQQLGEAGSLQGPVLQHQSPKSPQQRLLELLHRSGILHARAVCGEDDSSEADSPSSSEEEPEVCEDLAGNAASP

System in one experiment: not listed separately
Description: ATG_XTT_Cytotoxicity_XSP2: Cytotoxicity Assessment in the Attagene TRANS-FACTORIAL Multi-Species (XSP2) HepG2 Assay (AID 2283837). Summed up:
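HepG2 cells, transiently transfected with multiple reporter constructs, exposed to chemical for 24 h. Cell number assessed with XTT fluorescence read-out; loss of signal fitted relative to DMSO.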
Consider `COc1ccc(-c2coc3cc(O)cc(O)c3c2=O)cc1`, for which the call was inactive.
The same measure, in the same setting: for `N#Cc1ccc(C2CCCc3cncn32)cc1` (stereo unspecified) the value was “inactive”.
Take `Oc1ccc(-c2ccccc2)c(Cl)c1`: the concentration at half-maximal activity (AC50) was 85.4 µM (active).
`Oc1ccccc1Cc1ccccc1O`: the call was inactive.
Take `CC(CCC(=O)O)(c1ccc(O)cc1)c1ccc(O)cc1`: the compound was classed as inactive.
Turning to `C=C1C[C@H]2[C@@H]3C=C(C)C4=CC(=O)CC[C@]4(C)[C@H]3CC[C@]2(C)[C@@]1(OC(C)=O)C(C)=O`, the call was inactive.
As for `COc1ccc(C(=O)c2ccccc2)c(O)c1`, the compound was called inactive.
Same read-out and setting: for `O=C(O)/C=C/c1ccccc1` the value was “inactive”.

The target of the next experiment is human Thyroid hormone Receptor alpha (TRa), THRA (gene 7067) (UniProt P10827). Description: ATG_hTRa_XSP2: Attagene TRANS-FACTORIAL Multi-Species (XSP2) HepG2 Assay for human Thyroid hormone Receptor alpha (TRa) (AID 2283838). As for the experimental part:
(§1) ATG_XSP2_multi-species_TRANS is a cell-based, multiplexed assay created by modifying the existing Attagene TRANS-FACTORIAL system to include a panel of nuclear receptors from some or all the following species: human (Homo sapiens), mouse (Mus musculus), frog (Xenopus laevis), zebrafish (Danio rerio), chicken (Gallus gallus), and turtle (Chrysemys picta). The ECOTOX-FACTORIAL format uses HepG2, a human liver cell line, with measurements taken at 24 hours after chemical dosing in a 24-well plate. Xsp2 included 3 nM 6-alpha-fluorotestosterone and 1.5 nM norgestrel to stimulate the androgen receptor.ATG_hTRa_XSP2 is one of 29 assay components measured or calculated from the ATG_XSP2_multi-species_TRANS assay. It is designed to make measurements of mRNA induction, a form of inducible reporter, as detected with fluorescence intensity signals by Reverse transcription polymerase chain reaction (RT-PCR) and Capillary electrophoresis technology.The assay endpoint ATG_hTRa_XSP2 was analyzed in the positive analysis fitting direction relative to DMSO as the negative control and baseline of activity. Using a type of inducible reporter, measures of mRNA for gain-of-signal activity can be used to understand the reporter gene at the transcription factor-level as they relate to the gene TR. Furthermore, this assay endpoint can be referred to as a primary readout, because this assay has produced multiple assay endpoints where this one serves a reporter gene function. To generalize the intended target to other relatable targets, this assay endpoint is annotated to the nuclear receptor intended target family, where the subfamily is non-steroidal.
(§2) Human liver HepG2 cells are transiently transfected with multiple reporter transcription units (MRTUs) in 6-well plates using FuGene 6 reagent (Roche; 3 ml FuGene/1 mg DNA). The MRTU constructs are regulated by a cis-regulating element (promoter). […] A major difference between the CIS and TRANS system is that in CIS activities of endogenous TFs are measured, whereas the TRANS assay evaluates changes in activities of exogenous, chimeric NR-Gal4 proteins. […] At the end of 24 hour incubation, total RNA was isolated using TriZol reagent (Invitrogen). The isolated RNA is then reverse-transcribed using oligo(dT) primer and Mo-MLV reverse transcriptase (Invitrogen) with DNAse I (Ambion) treatment for 30 min. The one-tenth of the produced cDNA was amplified by PCR using Taq DNA polymerase (Invitrogen) and two reporter sequence-specific primers. The PCR products were fluorescently labeled by primer extension with 6-arboxyfluorescein (6-FAM) 5'-labeled reporter sequence-specific primer (2 min at 95 C, 20 s at 68 C and 10 min at 72 C) and these products were digested with 5U of HpaI (New England Biolabs) for 2h at 37 C. The fragments were purified using Qiaquick PCR columns (Qiagen), analyzed on an ABI 3130xL genetic analyzer (Applied Biosystems) with peak positions identified by using a set of X-rhodamine (ROX)-labeled MapMarker1000 molecular weight standards (BioVentures). The raw capillary electrophoresis data was processed using Attagraph software (Attagene).
As to `COc1ccc(-c2coc3cc(O)cc(O)c3c2=O)cc1`, the compound was called inactive.
The same measure, in the same setting: for `Oc1ccc(-c2ccccc2)c(Cl)c1` the value was “inactive”; for `Oc1ccccc1Cc1ccccc1O`, “inactive”; for `CC(CCC(=O)O)(c1ccc(O)cc1)c1ccc(O)cc1`, “inactive”.
The same measure, in the same setting: the result for `C=C1C[C@H]2[C@@H]3C=C(C)C4=CC(=O)CC[C@]4(C)[C@H]3CC[C@]2(C)[C@@]1(OC(C)=O)C(C)=O` reads “inactive”; that for `COc1ccc(C(=O)c2ccccc2)c(O)c1`, “inactive”.
Same read-out and setting: the result for `O=C(O)/C=C/c1ccccc1` reads “inactive”.

The target in a further experiment is frog Thyroid hormone Receptor alpha (TRa), thra-a (gene 397942) (UniProt P15204). Description: ATG_frTRa_XSP2: Attagene TRANS-FACTORIAL Multi-Species (XSP2) HepG2 Assay for frog Thyroid hormone Receptor alpha (TRa) (AID 2283839). In a few lines:
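HepG2 transiently transfected with multiplexed GAL4-UAS reporters driven by frog TRa-Gal4 chimeras; 24 h chemical exposure. Reporter mRNA quantified by RT-PCR, FAM labelling, HpaI digestion and capillary electrophoresis; gain of signal versus DMSO.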
Regarding `COc1ccc(-c2coc3cc(O)cc(O)c3c2=O)cc1`, the outcome was inactive.
`N#Cc1ccc(C2CCCc3cncn32)cc1` (stereo unspecified): the outcome was inactive.
The same measure, in the same setting: the result for `Oc1ccc(-c2ccccc2)c(Cl)c1` reads “inactive”.
Same read-out and setting: for `Oc1ccccc1Cc1ccccc1O` the value was “inactive”; for `CC(CCC(=O)O)(c1ccc(O)cc1)c1ccc(O)cc1`, “inactive”.
On the same count and under the same terms, for `C=C1C[C@H]2[C@@H]3C=C(C)C4=CC(=O)CC[C@]4(C)[C@H]3CC[C@]2(C)[C@@]1(OC(C)=O)C(C)=O` the value was “inactive”; for `COc1ccc(C(=O)c2ccccc2)c(O)c1`, “inactive”.

For another experiment, the target named is human Thyroid hormone Receptor beta (TRb), THRB (gene 7068) (UniProt P10828). Description: ATG_hTRb_XSP2: Attagene TRANS-FACTORIAL Multi-Species (XSP2) HepG2 Assay for human Thyroid hormone Receptor beta (TRb) (AID 2283840).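 Further: actives raise reporter mRNA so potency reflects agonist-like gain of signal.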 As for the experimental part: as §1, with “receptor.ATG_hTRb_XSP2” for “receptor.ATG_hTRa_XSP2”, “ATG_hTRb_XSP2” for “ATG_hTRa_XSP2”
human Thyroid hormone Receptor beta (TRb), THRB (gene 7068), sequence (P10828 whole entry, looked up): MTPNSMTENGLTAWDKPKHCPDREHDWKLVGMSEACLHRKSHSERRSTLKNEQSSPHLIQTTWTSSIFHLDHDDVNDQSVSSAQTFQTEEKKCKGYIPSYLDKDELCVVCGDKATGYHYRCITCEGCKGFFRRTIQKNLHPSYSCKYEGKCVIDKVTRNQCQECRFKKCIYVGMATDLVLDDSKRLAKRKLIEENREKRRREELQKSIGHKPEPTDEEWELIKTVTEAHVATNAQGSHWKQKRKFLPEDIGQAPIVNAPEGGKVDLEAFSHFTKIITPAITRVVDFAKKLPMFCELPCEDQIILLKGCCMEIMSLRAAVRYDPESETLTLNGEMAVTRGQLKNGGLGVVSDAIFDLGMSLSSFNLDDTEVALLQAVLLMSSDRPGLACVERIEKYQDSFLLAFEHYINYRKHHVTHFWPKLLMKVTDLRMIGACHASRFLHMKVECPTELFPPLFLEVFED
as §2
On to `COc1ccc(-c2coc3cc(O)cc(O)c3c2=O)cc1`, for which the compound was called inactive.
As for `CCCCCCCCCCCCc1ccc(O)cc1`, the call was inactive.
Still for that read-out and setting: the result for `Oc1ccc(-c2ccccc2)c(Cl)c1` reads “inactive”; that for `Oc1ccccc1Cc1ccccc1O`, “inactive”.
On the same count and under the same terms, the result for `CC(CCC(=O)O)(c1ccc(O)cc1)c1ccc(O)cc1` reads “inactive”; that for `C=C1C[C@H]2[C@@H]3C=C(C)C4=CC(=O)CC[C@]4(C)[C@H]3CC[C@]2(C)[C@@]1(OC(C)=O)C(C)=O`, “inactive”.
Still for that read-out and setting: for `COc1ccc(C(=O)c2ccccc2)c(O)c1` the value was “inactive”; for `O=C(O)/C=C/c1ccccc1`, “inactive”.

In another experiment the test system is Sodium/Iodide Symporter (NIS), SLC5A5 (gene 6528). Kind of experiment: CPHEA_Stoker_NIS_Inhibition_RAIU: CPHEA's Radioactive Iodide Uptake (RAIU) Assay for Sodium/Iodide Symporter (NIS) Inhibition, Stoker and Laws Labs (AID 2283841). In a few lines:
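hNIS-HEK293T-EPA cells incubated 2 h at room temperature with compound (0.001–100 uM, 0.5% DMSO) and 329 pM final 125I in HBSS/10 mM HEPES, pH 7.4. Intracellular 125I counted; normalised to DMSO maximal uptake, triplicate, three biological replicates.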
Consider `CN(C)c1ccc2nc3ccc(=[N+](C)C)cc-3sc2c1`, for which the outcome was inactive.
On the same count and under the same terms, the result for `C/C=C/C=C/CCCCCCCO` reads “inactive”.
Take `COc1ccc(-c2coc3cc(O)cc(O)c3c2=O)cc1`: the AC50 is 9.92 µM (active).
With `CCCCCCCCCC[N+](C)(CCCCCCCCCC)CCC[Si](OC)(OC)OC`, the result was inactive.
Turning to `O=C(Oc1ccccc1)c1ccccc1O`, the outcome was inactive.
The same measure, in the same setting: the result for `CCCCCCCOC(=O)c1ccc(O)cc1` reads “inactive”.
For the compound `c1ccc(Nc2cccc3ccccc23)cc1`, the AC50 was 21.5 µM (active).
Consider `CCCCC/C=C\C/C=C\CCCCCCCC(=O)O`, for which the outcome was inactive.
Same read-out and setting: for `Cc1ccc([N+](=O)[O-])cc1N` the value was “inactive”; for `O=C(OCCc1ccccc1)c1ccccc1`, “inactive”.
Same read-out and setting: the result for `O=C(OCc1ccccc1)c1ccc(O)cc1` reads “inactive”.
In the case of `Oc1ccc(-c2ccccc2)c(Cl)c1`, the outcome was inactive.
`O=C(Nc1ccccc1)c1cc(Cl)ccc1O`: the AC50 was 0.851 µM (active).
Take `CCCCCCCCCCCCCCCCCCOS(=O)(=O)O`: the outcome was inactive.
Regarding `C=CCOC(=O)c1ccc(C(=O)OCC=C)c(C(=O)OCC=C)c1`, the AC50 was 10.2 µM (active).
On to `CC(C)c1ccc(O)c(C(C)C)c1`, for which the outcome was inactive.
Take `C[N+](C)(C)CCCNS(=O)(=O)C(F)(F)C(F)(F)C(F)(F)C(F)(F)C(F)(F)C(F)(F)C(F)(F)C(F)(F)F`: the AC50 is 7.09 µM (active).
Turning to `CO[Si](C)(C)OC`, the result was inactive.
On the same count and under the same terms, the result for `O=C(O)c1cc(O)c2ccccc2c1O` reads “inactive”; that for `C=C1C[C@H]2[C@@H]3C=C(C)C4=CC(=O)CC[C@]4(C)[C@H]3CC[C@]2(C)[C@@]1(OC(C)=O)C(C)=O`, “inactive”; that for `COc1ccc(C(=O)c2ccccc2)c(O)c1`, “inactive”.

System in the next experiment: not listed separately
Description: CPHEA_Stoker_NIS_Cytotoxicity: Cytotoxicity Assessment for CPHEA's Radioactive Iodide Uptake (RAIU) Assay for Sodium/Iodide Symporter (NIS) Inhibition, Stoker and Laws Labs (AID 2283897).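 On AC50: active means loss of ATP signal versus DMSO meaning cytotoxicity.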 Summed up:
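hNIS-HEK293T-EPA cells, human NIS expressed in HEK293T, treated 2 h with chemicals (0.001–100 uM, 0.5% final DMSO). ATP content read by CellTiter-Glo luminescence; loss of signal analysed relative to DMSO.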
On to `CN(C)c1ccc2nc3ccc(=[N+](C)C)cc-3sc2c1`, for which the AC50 is 50 µM (active).
On to `C/C=C/C=C/CCCCCCCO`, for which the result was inactive.
For `COc1ccc(-c2coc3cc(O)cc(O)c3c2=O)cc1`, the outcome was inactive.
The same measure, in the same setting: the result for `CCCCCCCCCC[N+](C)(CCCCCCCCCC)CCC[Si](OC)(OC)OC` reads “inactive”; that for `O=C(Oc1ccccc1)c1ccccc1O`, “inactive”; that for `CCCCCCCOC(=O)c1ccc(O)cc1`, “inactive”.
As for `c1ccc(Nc2cccc3ccccc23)cc1`, the result was inactive.
Consider `CCCCC/C=C\C/C=C\CCCCCCCC(=O)O`, for which the AC50 is 80.1 µM (active).
In the case of `Cc1ccc([N+](=O)[O-])cc1N`, the result was inactive.
Same read-out and setting: the result for `O=C(OCCc1ccccc1)c1ccccc1` reads “inactive”; that for `O=C(OCc1ccccc1)c1ccc(O)cc1`, “inactive”.
Still for that read-out and setting: for `Oc1ccc(-c2ccccc2)c(Cl)c1` the value was “inactive”; for `O=C(Nc1ccccc1)c1cc(Cl)ccc1O`, “inactive”.
Still for that read-out and setting: the result for `CCCCCCCCCCCCCCCCCCOS(=O)(=O)O` reads “inactive”.
In the case of `C=CCOC(=O)c1ccc(C(=O)OCC=C)c(C(=O)OCC=C)c1`, the outcome was inactive.
In the case of `CC(C)c1ccc(O)c(C(C)C)c1`, the result was inactive.
Turning to `CO[Si](C)(C)OC`, the outcome was inactive.
The same measure, in the same setting: for `O=C(O)c1cc(O)c2ccccc2c1O` the value was “inactive”; for `C=C1C[C@H]2[C@@H]3C=C(C)C4=CC(=O)CC[C@]4(C)[C@H]3CC[C@]2(C)[C@@]1(OC(C)=O)C(C)=O`, “inactive”.
Still for that read-out and setting: the result for `COc1ccc(C(=O)c2ccccc2)c(O)c1` reads “inactive”.
